Results: PubChem BioAssay AID2284104 (EPA ToxCast)
Activity calls are given as the source filed them. Rule for the calls: active = hit-call score of the fitted dose curve at least 0.9, where 1 is the maximum; inactive = score below 0.9.

target: human PRAK CAMK Kinase, MAPKAPK5 (gene 8550) (UniProt Q8IW41); assay: ERF_TW_ENZ_hMAPKAPK5: Eurofins (ERF) Enzymatic Radiometric [10 uM ATP] LeadHunter Assay for human PRAK CAMK Kinase
Protocol: ERF_TW_ENZ_hMAPKAPK5 is a biochemical, single-readout assay that uses extracted gene-proteins in a cell-free assay. Measurements were taken 0.5 hour after chemical dosing in a 96-well plate. See PRAK Human CAMK Kinase Enzymatic Radiometric Assay [10 uM ATP], Panlabs.ERF_TW_ENZ_hMAPKAPK5 is an assay component calculated from the ERF_TW_ENZ_hMAPKAPK5 assay. It is designed to measure enzyme activity using a type of enzyme reporter as detected by scintillation counting with radiometry technology.Data from the assay component ERF_TW_ENZ_hMAPKAPK5 was analyzed at the assay endpoint, ERF_TW_ENZ_hMAPKAPK5, in the positive analysis fitting direction relative to DMSO as the negative control and baseline of activity. Using a type of enzyme reporter, loss-of-signal activity can be used to understand changes in enzymatic activity as they relate to gene MAPKAPK5. To generalize the intended target to other relatable targets, this assay endpoint is annotated to the kinase intended target family, where the subfamily is serine/threonine kinase.
Human recombinant protein kinase PRAK expressed in insect Sf21 cells is used. Test compound is preincubated with 0.44 U/ml enzyme in modified MOPS buffer pH 7.2 for 15 minutes at 37C. […] An aliquot is removed and counted to determine the amount of [32P]PRAK substrate. […]

Sequence of human PRAK CAMK Kinase, MAPKAPK5 (gene 8550) (Q8IW41 whole entry, looked up): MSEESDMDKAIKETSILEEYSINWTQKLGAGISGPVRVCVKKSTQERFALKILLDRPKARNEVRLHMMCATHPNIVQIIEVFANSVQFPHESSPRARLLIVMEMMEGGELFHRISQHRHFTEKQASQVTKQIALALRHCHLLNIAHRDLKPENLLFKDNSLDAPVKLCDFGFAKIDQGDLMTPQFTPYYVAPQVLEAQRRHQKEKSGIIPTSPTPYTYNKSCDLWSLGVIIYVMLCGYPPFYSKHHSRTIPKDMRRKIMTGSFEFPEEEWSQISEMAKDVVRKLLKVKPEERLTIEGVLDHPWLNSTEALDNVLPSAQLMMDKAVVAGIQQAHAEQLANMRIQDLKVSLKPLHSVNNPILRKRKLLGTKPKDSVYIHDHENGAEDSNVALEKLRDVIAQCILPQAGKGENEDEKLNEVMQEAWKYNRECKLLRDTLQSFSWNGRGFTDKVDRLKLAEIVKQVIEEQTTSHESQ

SMILES	AC50
O=C(/C=C/c1ccc(O)cc1)CC(=O)/C=C/c1ccc(O)cc1	1.02 µM (active)
